Experimental data as given in PubChem BioAssay AID1159580 (chemical genetic matrix, 2015).
Out of some 5,500 compounds screened, about 2,000 (36%) were called active. Roughly 18% stayed inconclusive and do not appear here. Rule as the data show it: active = normalized growth mostly below about 0.91 (no sharp cut-off); inconclusive = no clear call, values can overlap the other calls; inactive = mostly above about 0.92. Some of the results follow.

Test: chemical genetic growth profiling, strain panel (AID 1159580);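 also: tested at 20 µM; growth read once vehicle control cultures reached saturation at 30 °C; 1 = growth at the plate median or of vehicle wells; lower values mean less growth of the strain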
Conditions: growth OD

Measured: normalized growth

CC[C@@]1(O)C(=O)OCc2c1cc1n(c2=O)Cc2cc3cc(O)ccc3nc2-1
active: S. cerevisiae deletion strains, locus YML032C, strain rad52, stronger effect = lower value 0.407 | S. cerevisiae deletion strains, locus YNL250W, strain rad50, stronger effect = lower value 0.429
inactive: S. cerevisiae deletion strains, locus YKL068W, stronger effect = lower value 0.996 | S. cerevisiae deletion strains, locus YKL085W, strain MDH1 (second series), stronger effect = lower value 1.01 | S. cerevisiae deletion strains, locus YKL085W, strain MDH1, stronger effect = lower value 1.01 | S. cerevisiae deletion strains, locus YKL160W, strain elf1, stronger effect = lower value 1.02 | S. cerevisiae deletion strains, locus YKL190W, strain CNB1, stronger effect = lower value 1.02 | S. cerevisiae deletion strains, locus YKR001C, strain vps1, stronger effect = lower value 1 | S. cerevisiae deletion strains, locus YKR026C, strain gcn3, stronger effect = lower value 0.997 | S. cerevisiae deletion strains, locus YKR091W, strain srl3, stronger effect = lower value 1.01 | S. cerevisiae deletion strains, locus YLL001W, strain dnm1, stronger effect = lower value 1 | S. cerevisiae deletion strains, locus YLL026W, stronger effect = lower value 1.02 | S. cerevisiae deletion strains, locus YLL041C, strain sdh2, stronger effect = lower value 1.02 | S. cerevisiae deletion strains, locus YLR027C, strain aat2, stronger effect = lower value 1 | S. cerevisiae deletion strains, locus YLR039C, strain RIC1, stronger effect = lower value 1.03 | S. cerevisiae deletion strains, locus YLR058C, strain SHM2, stronger effect = lower value 1.02 | S. cerevisiae deletion strains, locus YLR102C, strain apc9, stronger effect = lower value 0.992 | S. cerevisiae deletion strains, locus YLR113W, strain HOG1, stronger effect = lower value 0.942 | S. cerevisiae deletion strains, locus YLR221C, strain rsa3, stronger effect = lower value 0.966 | S. cerevisiae deletion strains, locus YLR258W, strain gsy2, stronger effect = lower value 1.03 | S. cerevisiae deletion strains, locus YLR262C, strain YPT6 (second series), stronger effect = lower value 0.984 | S. cerevisiae deletion strains, locus YLR262C, strain YPT6, stronger effect = lower value 1.04 | S. cerevisiae deletion strains, locus YLR268W, strain sec22, stronger effect = lower value 0.96 | S. cerevisiae deletion strains, locus YLR320W, strain mms22, stronger effect = lower value 0.884 | S. cerevisiae deletion strains, locus YLR330W, strain CHS5, stronger effect = lower value 1.02 | S. cerevisiae deletion strains, locus YLR342W, strain FKS1 (second series), stronger effect = lower value 0.995 | S. cerevisiae deletion strains, locus YLR342W, strain FKS1, stronger effect = lower value 1.01 | S. cerevisiae deletion strains, locus YLR357W, strain rsc2, stronger effect = lower value 1.03 | S. cerevisiae deletion strains, locus YLR370C, strain arc18, stronger effect = lower value 1.01 | S. cerevisiae deletion strains, locus YLR371W, strain rom2, stronger effect = lower value 0.994 | S. cerevisiae deletion strains, locus YLR384C, strain iki3, stronger effect = lower value 1.02 | S. cerevisiae deletion strains, locus YLR418C, strain cdc73, stronger effect = lower value 1.02 | S. cerevisiae deletion strains, locus YML016C, strain PPZ1, stronger effect = lower value 1.02 | S. cerevisiae deletion strains, locus YML120C, strain ndi1, stronger effect = lower value 0.995 | S. cerevisiae deletion strains, locus YML124C, strain tub3, stronger effect = lower value 0.983 | S. cerevisiae deletion strains, locus YMR058W, strain fet3, stronger effect = lower value 1.01 | S. cerevisiae deletion strains, locus YMR078C, strain ctf18, stronger effect = lower value 0.947 | S. cerevisiae deletion strains, locus YMR125W, strain sto1, stronger effect = lower value 1.03 | S. cerevisiae deletion strains, locus YMR129W, stronger effect = lower value 1.02 | S. cerevisiae deletion strains, locus YMR205C, strain PFK2, stronger effect = lower value 0.98 | S. cerevisiae deletion strains, locus YMR223W, strain ubp8, stronger effect = lower value 0.981 | S. cerevisiae deletion strains, locus YMR231W, strain pep5, stronger effect = lower value 1 | S. cerevisiae deletion strains, locus YMR263W, strain SAP30, stronger effect = lower value 1.03 | S. cerevisiae deletion strains, locus YMR307W, strain GAS1, stronger effect = lower value 1.03 | S. cerevisiae deletion strains, locus YNL067W, strain RPL9B, stronger effect = lower value 1.01 | S. cerevisiae deletion strains, locus YNL071W, strain lat1, stronger effect = lower value 1.02 | S. cerevisiae deletion strains, locus YNL128W, strain TEP1, stronger effect = lower value 1.02 | S. cerevisiae deletion strains, locus YNL183C, strain NPR1, stronger effect = lower value 0.91 | S. cerevisiae deletion strains, locus YNL209W, strain ssb2, stronger effect = lower value 1.03 | S. cerevisiae deletion strains, locus YNL233W, strain BNI4, stronger effect = lower value 1.01 | S. cerevisiae deletion strains, locus YNL248C, strain rpa49, stronger effect = lower value 1.03 | S. cerevisiae deletion strains, locus YNL271C, strain bni1, stronger effect = lower value 0.991 | S. cerevisiae deletion strains, locus YNL298W, strain CLA4, stronger effect = lower value 0.992 | S. cerevisiae deletion strains, locus YNL307C, strain MCK1, stronger effect = lower value 0.979 | S. cerevisiae deletion strains, locus YNL322C, strain KRE1 (second series), stronger effect = lower value 1.06 | S. cerevisiae deletion strains, locus YNL322C, strain KRE1, stronger effect = lower value 1.01 | S. cerevisiae deletion strains, locus YNR049C, strain mso1, stronger effect = lower value 1 | S. cerevisiae deletion strains, locus YNR052C, strain pop2, stronger effect = lower value 0.997 | S. cerevisiae deletion strains, locus YOL012C, strain htz1 0.802 | S. cerevisiae deletion strains, locus YOL147C, strain pex11, stronger effect = lower value 0.983 | S. cerevisiae deletion strains, locus YOR001W, strain rrp6, stronger effect = lower value 0.967 | S. cerevisiae deletion strains, locus YOR061W, strain CKA2, stronger effect = lower value 1.02 | S. cerevisiae deletion strains, locus YOR069W, strain VPS5, stronger effect = lower value 1.02 | S. cerevisiae deletion strains, locus YOR070C, strain gyp1, stronger effect = lower value 1.01 | S. cerevisiae deletion strains, locus YOR080W, strain dia2, stronger effect = lower value 1.01 | S. cerevisiae deletion strains, locus YOR083W, strain WHI5, stronger effect = lower value 1 | S. cerevisiae deletion strains, locus YOR106W, strain vam3, stronger effect = lower value 1.03 | S. cerevisiae deletion strains, locus YOR136W, strain idh2, stronger effect = lower value 0.971 | S. cerevisiae deletion strains, locus YOR144C, strain elg1, stronger effect = lower value 0.988 | S. cerevisiae deletion strains, locus YOR184W, strain ser1, stronger effect = lower value 0.972 | S. cerevisiae deletion strains, locus YOR231W, strain MKK1, stronger effect = lower value 0.951 | S. cerevisiae deletion strains, locus YOR265W, strain rbl2, stronger effect = lower value 0.984 | S. cerevisiae deletion strains, locus YOR270C, strain vph1, stronger effect = lower value 1.03 | S. cerevisiae deletion strains, locus YOR290C, strain snf2, stronger effect = lower value 1.03 | S. cerevisiae deletion strains, locus YOR316C, strain cot1, stronger effect = lower value 0.987 | S. cerevisiae deletion strains, locus YPL051W, strain arl3, stronger effect = lower value 1 | S. cerevisiae deletion strains, locus YPL055C, strain LGE1, stronger effect = lower value 1.02 | S. cerevisiae deletion strains, locus YPL078C, strain atp4, stronger effect = lower value 1.04 | S. cerevisiae deletion strains, locus YPL106C, strain sse1, stronger effect = lower value 1.06 | S. cerevisiae deletion strains, locus YPL240C, strain hsp82, stronger effect = lower value 1.01 | S. cerevisiae deletion strains, locus YPL241C, strain CIN2, stronger effect = lower value 1.01 | S. cerevisiae deletion strains, locus YPL256C, strain CLN2, stronger effect = lower value 0.945 | S. cerevisiae deletion strains, locus YPR119W, strain clb2, stronger effect = lower value 0.982 | S. cerevisiae deletion strains, locus YPR141C, strain kar3, stronger effect = lower value 0.999 | S. cerevisiae deletion strains, locus YPR163C, strain tif3, stronger effect = lower value 0.991 | S. cerevisiae deletion strains, locus YPR167C, strain met16, stronger effect = lower value 0.987 | S. cerevisiae deletion strains, strain wtn01, stronger effect = lower value 0.97 | S. cerevisiae strains, strain wild type, stronger effect = lower value 1.02
